# Measured values as given in article PMC11062922 (Nature Chemical Biology, 2023).
# Read-outs that look alike come from different tables or passages of the source.
# Tests used:
# Parameters in all cases: species or system human, MV4-11 + K-562 + COLO205 + SK-N-BE2 + OVCAR-8
# CLK1 = conditions: read-out: apparent Kd, compound concentrations: 100 nM and 1000 nM (sheet 'Samples'), n = 1
# CLK4 = conditions: read-out: apparent Kd, compound concentrations: 100 nM and 1000 nM (sheet 'Samples'), n = 1
# CSNK1D = conditions: read-out: apparent Kd, n = 1
# CSNK1E = conditions: read-out: apparent Kd, n = 1
# EIF2AK1 = conditions: read-out: apparent Kd; compound concentrations: 100 nM and 1000 nM (sheet 'Samples'), CATDS: 4.8293070245640599E-2; n = 1
# FER = conditions: read-out: apparent Kd; compound concentrations: 100 nM and 1000 nM (sheet 'Samples'), CATDS: 4.7949039435888803E-2; n = 1
# GAK = conditions: read-out: apparent Kd, compound concentrations: 100 nM and 1000 nM (sheet 'Samples'), n = 1
# IGF1R = conditions: read-out: apparent Kd; compound concentrations: 100 nM and 1000 nM (sheet 'Samples'), CATDS: 5.4863623433827502E-2; n = 1
# INSR = conditions: read-out: apparent Kd; compound concentrations: 100 nM and 1000 nM (sheet 'Samples'), CATDS: 6.5997959622395005E-2; n = 1
# MAPK10 = conditions: read-out: apparent Kd; compound concentrations: 100 nM and 1000 nM (sheet 'Samples'), CATDS: 0.16896566157677501; n = 1
# MAPK8 = conditions: read-out: apparent Kd; compound concentrations: 100 nM and 1000 nM (sheet 'Samples'), CATDS: 0.131985587437009; n = 1
# MAPK9 = conditions: read-out: apparent Kd; compound concentrations: 100 nM and 1000 nM (sheet 'Samples'), CATDS: 0.113022620554471; n = 1
# PTK2B = conditions: read-out: apparent Kd; compound concentrations: 100 nM and 1000 nM (sheet 'Samples'), CATDS: 8.3393690442652907E-2; n = 1
# TNK1 = conditions: read-out: apparent Kd; compound concentrations: 100 nM and 1000 nM (sheet 'Samples'), CATDS: 0.131122015547642; n = 1
# TTK = conditions: read-out: apparent Kd; compound concentrations: 100 nM and 1000 nM (sheet 'Samples'), CATDS: 6.1430797612991001E-2; n = 1
# CDK6 = conditions: read-out: apparent Kd; compound concentrations:100 nM and 1000 nM (sheet 'Samples'); n = 1
# CIT = conditions: read-out: apparent Kd; compound concentrations:100 nM and 1000 nM (sheet 'Samples'); n = 1
# CSNK1A1 = conditions: read-out: apparent Kd; compound concentrations:100 nM and 1000 nM (sheet 'Samples'); n = 1
# DDR1 = conditions: read-out: apparent Kd; compound concentrations:100 nM and 1000 nM (sheet 'Samples'); n = 1
# MAPK11 = conditions: read-out: apparent Kd; compound concentrations:100 nM and 1000 nM (sheet 'Samples'); n = 1
# MAPKAPK2 = conditions: read-out: apparent Kd; compound concentrations:100 nM and 1000 nM (sheet 'Samples'); n = 1
# NLK = conditions: read-out: apparent Kd; compound concentrations:100 nM and 1000 nM (sheet 'Samples'); n = 1
# PRKCA = conditions: read-out: apparent Kd; compound concentrations:100 nM and 1000 nM (sheet 'Samples'); n = 1
# PRKD2 = conditions: read-out: apparent Kd; compound concentrations:100 nM and 1000 nM (sheet 'Samples'); n = 1
# PRKD3 = conditions: read-out: apparent Kd; compound concentrations:100 nM and 1000 nM (sheet 'Samples'); n = 1
# RIPK2 = conditions: read-out: apparent Kd; compound concentrations:100 nM and 1000 nM (sheet 'Samples'); n = 1
# SIK3 = conditions: read-out: apparent Kd; compound concentrations:100 nM and 1000 nM (sheet 'Samples'); n = 1
# TNIK = conditions: read-out: apparent Kd, n = 1
# CDKL5 = conditions: read-out: apparent Kd; compound concentrations:100 nM and 1000 nM (sheet 'Samples'); n = 1
# DJA1 = test system: T1, DJA1; conditions: read-out: apparent Kd; compound concentrations:100 nM and 1000 nM (sheet 'Samples'); n = 1
# T1 construct: gene DNAJA1
# DYRK1A = conditions: read-out: apparent Kd, n = 1
# MAPK14 = conditions: read-out: apparent Kd; compound concentrations:100 nM and 1000 nM (sheet 'Samples'); n = 1
# CLK2 = conditions: read-out: apparent Kd; compound concentrations: 100 nM and 1000 nM (sheet 'Samples'), CATDS: 8.8411635671529196E-2; n = 1
# JAK1 = conditions: read-out: apparent Kd; compound concentrations: 100 nM and 1000 nM (sheet 'Samples'), CATDS: 8.1370183106340005E-2; n = 1
# PI4KB = conditions: read-out: apparent Kd; compound concentrations: 100 nM and 1000 nM (sheet 'Samples'), CATDS: 0.120056979351962; n = 1
# PIK3C2B = conditions: read-out: apparent Kd; compound concentrations: 100 nM and 1000 nM (sheet 'Samples'), CATDS: 8.8068304969215402E-2; n = 1
# [1] = compound concentrations:100 nM and 1000 nM (sheet 'Samples')
compound,measurement,setting,value
CCCN1CCC(c2ccc(Nc3nc(Nc4cc(F)ccc4C(N)=O)c4cc[nH]c4n3)c(OC)c2)CC1 [GSK1326255A],potency estimated from few doses,CLK1; CATDS: 4.8485832065687497E-2,1210 nM
same,potency estimated from few doses,CLK4; CATDS: 5.2281896734728002E-2,912 nM
same,potency estimated from few doses,"CSNK1D; compound concentrations: 100 nM and 1000 nM (sheet 'Samples'), CATDS: 4.52776824202724E-2",1610 nM
same,potency estimated from few doses,"CSNK1E; compound concentrations: 100 nM and 1000 nM (sheet 'Samples'), CATDS: 4.2697744465197598E-2",2150 nM
same,potency estimated from few doses,EIF2AK1,1230 nM
same,potency estimated from few doses,FER,1260 nM
same,potency estimated from few doses,GAK; CATDS: 0.152402490696291,82.5 nM
same,potency estimated from few doses,IGF1R,775 nM
same,potency estimated from few doses,INSR,449 nM
same,potency estimated from few doses,MAPK10,70.3 nM
same,potency estimated from few doses,MAPK8,104 nM
same,potency estimated from few doses,MAPK9,137 nM
same,potency estimated from few doses,PTK2B,253 nM
same,potency estimated from few doses,TNK1,106 nM
same,potency estimated from few doses,TTK,548 nM
COc1cc(C)c(N(C)C(=O)CN(C)C)cc1Nc1nc(Nc2cccc(F)c2C(N)=O)c2cc[nH]c2n1 [GSK2219385_KCGS],potency estimated from few doses,CDK6,1850 nM
Cl.Nc1nccc(-c2c(-c3ccc(F)cc3)ncn2C2CCNCC2)n1 [SB-220025-A],potency estimated from few doses,CIT,815 nM
same,potency estimated from few doses,CSNK1A1,19.8 nM
same,potency estimated from few doses,CSNK1D; [1],1.63 nM
same,potency estimated from few doses,CSNK1E; [1],2.51 nM
same,potency estimated from few doses,DDR1,1350 nM
same,potency estimated from few doses,MAPK11,689 nM
same,potency estimated from few doses,MAPKAPK2,3.23 nM
same,potency estimated from few doses,NLK,324 nM
same,potency estimated from few doses,PRKCA,2370 nM
same,potency estimated from few doses,PRKD2,956 nM
same,potency estimated from few doses,PRKD3,1420 nM
same,potency estimated from few doses,RIPK2,68.3 nM
same,potency estimated from few doses,SIK3,1140 nM
same,potency estimated from few doses,TNIK; [1],1610 nM
O=C(Nc1n[nH]c2cc(-c3ccsc3)ccc12)C1CC1 [SB-732932_KCGS],potency estimated from few doses,CDK6,1430 nM
same,potency estimated from few doses,CDKL5,1820 nM
same,potency estimated from few doses,DJA1,2070 nM
same,potency estimated from few doses,DYRK1A; [1],1670 nM
same,potency estimated from few doses,MAPK14,1560 nM
Cl.O=C1Nc2ccc(-c3cccnc3)cc2C1=Cc1cc(Br)c(O)c(Br)c1 [GW2429374A],potency estimated from few doses,CLK1; CATDS: 0.24190894696409601,75.2 nM
same,potency estimated from few doses,CLK2,766 nM
same,potency estimated from few doses,CLK4; CATDS: 0.28990629676542801,56.3 nM
same,potency estimated from few doses,"DYRK1A; compound concentrations: 100 nM and 1000 nM (sheet 'Samples'), CATDS: 7.2131324717133599E-2",1760 nM
same,potency estimated from few doses,GAK; CATDS: 0.20480817101344501,100 nM
same,potency estimated from few doses,JAK1,1030 nM
same,potency estimated from few doses,PI4KB,315 nM
same,potency estimated from few doses,PIK3C2B,777 nM
same,potency estimated from few doses,"TNIK; compound concentrations: 100 nM and 1000 nM (sheet 'Samples'), CATDS: 8.7825927191877803E-2",784 nM
